Screening results from PubChem.
LEDGF integ inh = blocks HIV-1 LEDGF/p75-dependent DNA integration | actives 0.64% (n = 370,000) | inhibition, % at 3.7 µM | TR-FRET IN-LEDGF/p75 DNA integration, Eu/Cy5 | AID 743269;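 active = inhibition above the screen-wide mean plus 3 SD, cut at about 13% in these data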;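 also: signal is the Cy5 over europium emission ratio at 671 and 618 nm; 0% = plate median of compound wells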
UHRF1 MBD2 ctr = UHRF1 methyl-DNA binding inhibition | actives 0.75% (n = 370,000) | UHRF1 binding to methylated oligo, TR-FRET | inhibition, % at 4.4 µM; in the data active = inhibition above about 21%;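 also: UHRF1 SRA domain binding a hemimethylated CpG hairpin DNA probe; 0% = median of test compound wells and 100% = reference inhibitor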
MBD2 inh = MBD2-methylated oligo binding inhibition; Q9UBB5; TR-FRET, MBD2 binding to methylated oligonucleotide; inhibition, % at 4.4 µM; actives 0.31% (n = 370,000); AID 686964; in the data active = inhibition above about 13%
Target sequence (Q9UBB5 whole entry, looked up): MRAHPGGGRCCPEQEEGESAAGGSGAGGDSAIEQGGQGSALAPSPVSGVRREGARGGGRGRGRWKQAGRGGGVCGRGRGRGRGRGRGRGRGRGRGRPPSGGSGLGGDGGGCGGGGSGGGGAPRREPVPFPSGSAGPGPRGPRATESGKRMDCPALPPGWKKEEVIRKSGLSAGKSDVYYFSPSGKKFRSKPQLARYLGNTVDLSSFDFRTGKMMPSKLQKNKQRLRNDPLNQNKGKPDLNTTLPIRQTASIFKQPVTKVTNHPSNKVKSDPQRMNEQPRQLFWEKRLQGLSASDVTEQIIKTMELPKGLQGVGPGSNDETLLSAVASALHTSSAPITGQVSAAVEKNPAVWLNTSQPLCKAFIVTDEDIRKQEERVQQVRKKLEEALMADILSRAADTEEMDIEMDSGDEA
Rin1 Abl inh = inhibitors of human Rin1-Abl protein interaction; P00519+Q13671; TR-FRET Rin1/Abl binding, biochemical; inhibition, % at 7.35 µM; actives 0.4% (n = 360,000); AID 588664; in the data active = inhibition above about 5%, passing the limit was not always enough
TCR CD3 inh = inhibitors of human TCR-CD3 interaction; TAMRA-labeled TCR probe fluorescence, biochemical; inhibition, % at 9.4 µM; actives 0.37% (n = 360,000); AID 651800; in the data active = inhibition above about 19%;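 also: recombinant mutant TCR 2C K166C tagged with TAMRA read by polarization; 0% = receptor in buffer alone and 100% = receptor with positive control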
An asterisk follows results filed as active; x = no result given. Most compounds without a hit are left out; they make up all but 2% or so of the library.

SMILES	LEDGF integ inh	UHRF1 MBD2 ctr	MBD2 inh	Rin1 Abl inh	TCR CD3 inh
COc1ccc(/C=C/C(=O)Nc2ccc(NC(C)=O)cc2)cc1S(=O)(=O)N1CCOCC1	-3	32*	0	-1	-4
CCN(CC)S(=O)(=O)c1cccc(NC(=O)COC(=O)C2COc3ccccc3O2)c1 (stereo not drawn)	1	24*	0	2	2
Cc1cccc2c(N=O)c(O)n(CCc3ccccc3)c12	0	6	-7	1	2
O=C(Nc1cc(C(F)(F)F)ccc1N1CCOCC1)c1cnccn1	2	0	0	1	0
COc1cccc(CN(Cc2cccnc2)S(=O)(=O)c2ccc(-n3cnnn3)c(C)c2)c1	3	21*	4	1	1
CCOC(=O)c1ccc(N2CCN(c3ccccc3F)CC2)c(NC(=O)Nc2cccc(OC)c2)c1	1	5	9	-1	0
CCc1nnc(NC(=O)CN2CCN(CC)CC2)s1	-2	-1	-2	1	-1
CCC(C)(C)n1nnnc1CN1CCN(c2ccc(OC)cc2)CC1	1	22*	-1	1	5
COC(=O)c1ccc2nc(-c3ccccc3)c(Cc3ccc(C)cc3)n2c1	-1	17	0	x	-1
COc1ccccc1N(C)S(=O)(=O)c1ccc(C(=O)Nc2cc(OC)c(OC)c(OC)c2)cc1	-9	3	8	1	-3
O=S1(=O)CC(N2CCN(CCO)CC2)CN1Cc1cn(Cc2ccc(F)cc2)nn1 (stereo not drawn)	-3	14	11	x	-3
COc1c(Br)cc(Br)cc1/C=N/NC(=O)c1ccncc1	-2	-1	4	1	11
COc1ccc(C(=O)NNC(=O)CCCCC(=O)NNC(=O)c2ccc(OC)cc2)cc1	4	22*	8	-2	4
O=C(O)c1c2c(nc3ccccc13)/C(=C/c1ccc(O)cc1)CC2	10	37*	11	0	12
O=C(NCC1CCCO1)C1CCN(C2CCN(CCCC3CCCC3)CC2)CC1 (stereo not drawn)	-5	23*	8	-1	-8
N#C/C(=C\c1c(N2CCCCCC2)nc2ccccn2c1=O)C(=O)NC1CCS(=O)(=O)C1 (stereo not drawn)	2	24*	12	-4	0
C=C1C(=O)C2=CC1CCC(=O)C1(C)CCC(OC(C)=O)C(C)(C)C1CC2O (stereo not drawn)	-4	-1	0	1	-6
CN(c1cccc(NC(=O)c2ccc(N(C)S(=O)(=O)c3ccccc3)cc2)c1)S(C)(=O)=O	1	0	-5	2	0
CCCCN1CC(COc2ccc(OC)cc2)OCCS1(=O)=O (stereo not drawn)	5	0	-1	x	8
Nc1[nH]c(C(=O)c2ccc(Cl)cc2)c(-c2ccc(Br)cc2)c1C(=O)c1c[nH]c2ccc(F)cc12	-1	3	6	x	-2
CCOC(=O)c1ccc(NC(=O)c2cc3ccccc3o2)cc1	1	26*	3	-3	6
COc1cc(-c2nnc(NC(=O)c3ccc(S(=O)(=O)N4CCOCC4)cc3)o2)cc(OC)c1OC	-2	82*	-3	x	-7
CC(C)(C)c1ccc(-c2nnc(SCC(=O)Nc3cccc4ccccc34)n2Cc2ccco2)cc1	4	-1	-3	x	x
CCN(CC)S(=O)(=O)c1cc(C(=O)Nc2ccccc2[N+](=O)[O-])ccc1Cl	0	22*	6	-4	8
CC1(C)C2CCC(CN)C1C2 (stereo not drawn)	6	3	0	0	8
SMILES	LEDGF integ inh	UHRF1 MBD2 ctr	MBD2 inh	Rin1 Abl inh	TCR CD3 inh
C=C(C)CN=CC1(C)CCC(C)=CO1 (stereo not drawn)	-3	37*	0	2	-7
CC(NC(=O)CCc1nnc(-c2ccc(-c3ccccc3)cc2)o1)c1nc2ccccc2[nH]1 (stereo not drawn)	-4	23*	1	1	-3
O=C(COC(=O)CCN1C(=O)C2CC=CCC2C1=O)Nc1ccc([N+](=O)[O-])cc1 (stereo not drawn)	3	2	-3	0	1
Cc1nc(Oc2ccccc2)c2ccccc2n1	-5	5	5	-4	-2
CCOC(=O)N1CCN(S(=O)(=O)c2ccc(C(=O)Nc3nnc(CSC)o3)cc2)CC1	0	31*	0	1	0
CCCc1ccc(OC(=O)c2ccc(O)cc2Cl)cc1	3	0	-1	1	4
C[C@H]1CN([C@@H](C)CO)C(=O)c2cc(C#CCC3CCCC3)cnc2O[C@@H]1CN(C)C(=O)CC1CC1	3	22*	5	0	4
CN(C(=O)c1ccc(NC(=O)Cc2ccc(NC(=O)C3CCN(C(=O)C4CCCCC4)CC3)cc2)cc1)C1CCCC1	-5	0	-4	4	5
CN1CCN(c2ccc(S(=O)(=O)N3CCOCC3)cc2NC(=O)CSCc2ccccc2)CC1	-1	-2	-6	-4	1
CCC(=O)N(Cc1cc(=O)[nH]c2ccccc12)c1ccccc1C	0	38*	2	-1	8
Cc1cccc(-n2c(O)c(C=Nc3ccccc3O)c3ccccc3c2=O)n1	-3	-5	-4	-2	40*
Cc1ccc(NS(=O)(=O)c2cccs2)nc1	2	30*	5	-2	10
O=C(NCc1ccccc1Cl)C(=O)c1cn(CC(=O)N2CCOCC2)c2ccccc12	-1	5	-2	2	-4
Cc1cc(OCc2cn(CC(=O)c3ccc(O)cc3)nn2)ccc1[N+](=O)[O-]	-3	14	2	-1	2
CCN(CC)C(=O)Cn1ncc2c1-c1ccccc1OC2	0	3	1	2	-7
CN(c1cccc(NC(=O)c2ccc(C(C)(C)C)cc2)c1)S(C)(=O)=O	2	23*	3	-1	-5
Cc1ccc(S(=O)(=O)N2CCN(C(=O)COC(=O)CCc3ccccc3)CC2)c(C)c1	-3	13	7	-3	-7
COc1ccc(S(=O)(=O)N2CCC(C(=O)Nc3nccs3)CC2)cc1	-2	30*	-4	-4	-2
Cc1ccc(CNC(=O)c2c(-c3ccccc3Cl)noc2C)cc1	-4	-1	0	1	-7
Nc1nc(SCc2ccc(Br)cc2)[nH]c(=O)c1-c1ccccc1	0	29*	8	2	7
C/C(=N\Nc1ccc(C(=O)O)cc1)c1ccc(Br)cc1	0	22*	8	-3	7
COC(=O)C1CCN(C(=O)CN2C(=O)NC3(CCC(C)CC3)C2=O)CC1 (stereo not drawn)	-5	2	-1	3	-1
CN1CCN(S(=O)(=O)c2ccc(NC(=O)COc3ccccc3)cc2)CC1	-2	15	7	2	-4
C#CCOCCOCCOCCNc1nc(N2CCN(C(=O)[C@H](CC(N)=O)n3cc(C(N)[C@H](C)CC)nn3)CC2)nc(N2CCN(C(=O)[C@H](CC(N)=O)n3cc(C(N)[C@@H](C)CC)nn3)CC2)n1 (stereo partly drawn)	2	17	10	-1	6
